test system: VDR:RXRa (NR concentration 270 nM, RXRa partner concentration 90 nM); test: PBM binding z-score (relative to random genomic background probes); higher = stronger binding; sequences stand for … in GC…GCGATTGACAGCGTAGAATGAAGG
Experimental: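 Protein-binding microarray (Agilent 4x180K custom design, double-stranded 60-nt probes: 5' GC cap, 34-nt variable region, 24-nt constant primer region; full probe sequence given). Purified or IVT nuclear receptor:RXRα heterodimers (3:1 NR:RXRα, mostly 270:90 nM) or homodimers were incubated for 1 h in PBS with 2% milk and no ligand, then detected with Alexa488 antibodies. Fluorescence from o1-orientation probes (~5 replicates averaged) was converted to z-scores against 500 random hg19 background probes. Variable regions are seed direct-repeat (DR0–DR5) sites, all their single-nucleotide variants and half-site ablations.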

| Sequence | PBM binding z-score |
| --- | --- |
| CGTCAAAGTCCAACTAAGGTAACGTAAAGCACGC | 0.393 |
| CGTCCAAGGTCATAGGAGGTCAGTGGAGACAGAT | 6.87 |
| CGTCCAAGGTCAAATGTCAGTGAAGAGATGACGG | 4.67 |
| TCTAGTTGGTCAAAGGTCGCACACTCGAAATGCG | 3.18 |
| TGAATGAGGTTAAGGATCAGGGAACGTGGCGTCG | 0.99 |
| ATCTCTAGGTAAAGATAGTTCCGTGAATGCAAAT | -0.0941 |
| ATCTCTAGGTAAAGTTCCGTGAAAGATCGATAGA | 0.335 |
| GCTAGTTGGTCAGGAAAAGGTCACACACCGGTCG | 3.66 |
| TCGAGTAGGTTAGTCGGGGCATTCCGCCAACATA | 2.1 |
| CCTACTGGGCCATCAGGTCATTCATATCAACGTT | 1.67 |
| TCTAGCAGGCCAGAGGGTCACTCATGAGGTACGG | 1.4 |
| CGTCCAAAGTCATAGGAGGTCAGTGAAGACAGAT | 3.12 |
| CTCGAAGGGTCGGTTGAGGTGAGTATACGGATAA | 1.25 |
| TCATATAGGTAAAAGCTGAAAGTCGGTGTGGTAA | 0.748 |
| TCTTGTAGATCAAGCAGGTTCAGAAAGCCTGAGT | 1.93 |
| TCGAGTAGGTTACCAATCGGGCATTCAGCTTTCT | -0.344 |
| CCCGACAGGTGAAAGGTAACTCAGTCTGGTACGC | 0.836 |
| ATCTCTAGGTCAAGTTCAGTGAAAGATCGATAGA | 3.65 |
| TCTCGGAGGACACGATAGGTCAGAGCTCGACATC | 0.769 |
| GGAACGCGGGCAAGTTGATAGCAGAGTTTGATGG | -0.834 |

| Sequence | PBM binding z-score |
| --- | --- |
| CAAACTAGGTAACAGAGGTCAAAGTCCGTGCGTA | 5.87 |
| AGTCAAAGTTCACTAGGTAACTTAAGATTCAGCT | 3.88 |
| CGTCCAAGGTCAGTGCTAGGTCAGTGAAAGCATT | 3.71 |
| CCAGACAGGTGAAAAGTAACTCAGTCTGGTACGC | 0.113 |
| CGTCCAAGGTCAGCAGCTCAGTGAAAGCGACGTG | 2.09 |
| ATATGTAGGCTAAGGGTCATTCAGGTTGGTTCGC | 5.13 |
| ACTAGTTGGTTAGCTGAGGTCACACACAATTCGG | 4.03 |
| GCAGACAGGTGAAACGCAGGTACCTCAGGGTGGC | -0.756 |
| ATCTCTAGGTAACAAGTTCATTGAAAGAGAGGAC | 3.84 |
| AATACAGGGTCATCGTGGGCCAGAGTACGCACAG | 5.18 |
| ATCTCTAGGTAAAACTTCAGTGAATCCCGAGGAT | -0.0846 |
| ATCGAATGGTCGACGAGGTGAGTATACACCGTTT | 0.0601 |
| ATCGAAAGTTCGAGGTGAGTATAGAGAAAGGGAA | 1.16 |
| TGAAAGAGGTTATAAGATCAGGGAACGTTGCAAA | 0.894 |
| TCGCCTAGGTCATTGGGCCAGTATAGTACGCATC | 2.23 |
| CGAACTAGATCATCCAGGACAGTGAATACATTGA | 0.286 |
| CCTACTGGGCCAAAAAGGTCAGTGATGCCGATAA | 2.91 |
| TCAGACAGGTGTAGGTAACTCAGGTACGCAGTCG | 0.89 |
| CGTCCAGGGTCATAGGAGGTCAGTGAAGACAGAT | 6.65 |
| TCAGACAGGTGAACGTAACTCAGGTACGCAGTCG | 0.682 |

Reference: the supplement of paper PMC6555819
